Shown is part of a subset that was picked to be rich in hits.
Artemis endo inh = Artemis (human) endonuclease inhibition. Q96SD1. recombinant Artemis, quenched FAM hairpin cleavage fluorescence. inhibition, % at 10 µM. 0.78% of 30,000 active. AID 686954;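 active = at 10 µM dose, at least 30% inhibition, measured as corrected fluorescence normalized to stimulator and neutral control wells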
Target sequence (Q96SD1 whole entry, looked up): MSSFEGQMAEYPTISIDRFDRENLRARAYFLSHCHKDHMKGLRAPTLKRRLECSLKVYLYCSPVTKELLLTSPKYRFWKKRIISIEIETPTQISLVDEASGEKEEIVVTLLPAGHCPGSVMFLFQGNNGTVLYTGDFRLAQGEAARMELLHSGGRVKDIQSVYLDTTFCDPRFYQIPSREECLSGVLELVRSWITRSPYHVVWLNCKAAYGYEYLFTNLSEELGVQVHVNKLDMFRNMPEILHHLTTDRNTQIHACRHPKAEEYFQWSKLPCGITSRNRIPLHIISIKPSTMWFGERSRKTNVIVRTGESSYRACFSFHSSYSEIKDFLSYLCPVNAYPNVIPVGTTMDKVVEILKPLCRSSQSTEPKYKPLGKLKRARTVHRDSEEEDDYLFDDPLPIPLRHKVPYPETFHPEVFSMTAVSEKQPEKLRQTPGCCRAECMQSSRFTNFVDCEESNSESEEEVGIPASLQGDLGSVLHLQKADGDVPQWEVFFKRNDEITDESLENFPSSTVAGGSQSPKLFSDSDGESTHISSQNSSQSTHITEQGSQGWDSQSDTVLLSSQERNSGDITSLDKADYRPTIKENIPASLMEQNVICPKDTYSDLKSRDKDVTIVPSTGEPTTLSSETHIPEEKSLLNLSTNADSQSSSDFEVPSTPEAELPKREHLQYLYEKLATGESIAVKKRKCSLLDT
Starred values were filed as active, the others as inactive.

SMILES	Artemis endo inh
COC(=O)c1sccc1NC(=O)c1cc(-c2ccc(C)cc2C)nc2ccccc12	-1
CCC(=O)Nc1ccc(/C(C)=N\NS(=O)(=O)c2ccc(C)cc2)cc1	12
COC(=O)c1ccc(NC(=O)c2cn(-c3ccccc3)nc2-c2ccncc2)cc1	7
Cc1cc2ncn(C(=O)N3CCCCCC3)c2cc1C	7
O=C(Nc1ccc2oc(-c3cccc4ccccc34)nc2c1)c1ncn[nH]1	32*
O=C(Nc1ccc(N2CCN(C(=O)c3ccco3)CC2)c(Cl)c1)c1c(F)c(F)c(F)c(F)c1F	3
Cc1cc(Cl)ccc1OCCCC(=O)NO	63*
CCCCn1c(=O)c(-[n+]2ccccc2)c([O-])c2ccccc21	9
Cc1cc(C)n(-c2nc(NCC(C)O)c3c4c(sc3n2)CCCC4)n1 (configuration not stated)	39*
O=C(NCC1CCCO1)c1cc(-c2ccco2)nc2ccccc12 (configuration not stated)	0
Cn1cc(CC(=O)Nc2cccc(C#N)c2)c2ccccc21	-8
O=C(/C(=C/c1ccccc1)c1ccccc1)N1CCCCC1	-1
COC(=O)NC(=S)Nc1ccc(Oc2ccc(Cl)cc2Cl)c(Cl)c1	10
COCCN(Cc1cc2ccc(C)cc2n2nnnc12)Cc1nnnn1C(C)(C)C	-7
COCCCn1c(=N)c(C(=O)NC2CCCCC2)cc2c(=O)n3ccccc3nc21	2
c1ccc(-c2nnc3sc(-c4csc5c4CCCC5)nn23)cc1	32*
O=C(Nc1nc2ccccc2s1)C1CC(=O)N(c2ccc(Cl)cc2)C1 (configuration not stated)	5
O=C(COC(=O)c1cc(-c2ccco2)nc2ccccc12)NCc1ccc2c(c1)OCO2	23
O=C(N/N=C\c1ccc(-c2ccccc2[N+](=O)[O-])o1)C1COc2cc3ccccc3cc2O1 (configuration not stated)	36*
CCOc1cccc(-c2nn3c(-c4cc(C)[nH]n4)nnc3s2)c1	6
CCOc1ccc(/C(O)=C2\C(=O)C(=O)N(c3cc(C)on3)C2c2ccccc2OC)cc1 (configuration not stated)	3
COc1ccc(Cl)cc1NC(=O)Nc1cccc([N+](=O)[O-])c1C	-3
Brc1ccc2nc3c(n2c1)CCCC3	2
O=C(Cc1ccccc1)NC(Nc1ccccc1)C(Cl)(Cl)Cl (configuration not stated)	31*
Cc1cccc(Nc2ncc3c(n2)CC(c2ccco2)CC3=O)c1 (configuration not stated)	7
SMILES	Artemis endo inh
CSc1nnc(-c2ccccc2N=Cc2c(C)[nH]n(-c3ccc4ccccc4c3)c2=O)c(=O)[nH]1	32*
COc1ccc(/C=N/NC(=O)Cc2csc(Nc3cccc(C(F)(F)F)c3)n2)cc1C	8
N=c1c(C(=O)NCc2ccccc2)cc2c(=O)n3ccccc3nc2n1Cc1ccco1	31*
Clc1ccc(-c2nnc3sc(-c4ccc(Br)o4)nn23)cc1	-64
Cc1nnc(C)n1/N=C/c1cccn1C	2
Cc1ccccc1Nc1cc2ccccc2c(=O)[nH]1	31*
COc1ccccc1N1CCN(CC(=O)NCC2CCCO2)CC1 (configuration not stated)	-1
Clc1cc(Sc2ccc(Br)cc2)nnc1-c1ccccc1	-10
O=C(CCc1nc2ccccc2[nH]1)Nc1ccc2c(c1)OCO2	10
Cc1ccc(NC(=O)NNC(=O)Cn2nc(-c3ccccc3)c(-c3ccccc3)c(C#N)c2=O)cc1	9
O=C1c2cccc(Cl)c2C(=O)c2c1cccc2N1CCCC1	15
CNc1nc(SCc2ccc(C)cc2)nc2c1CCCC2	-4
O=C(Nc1nc(-c2ccco2)c(-c2ccco2)s1)C1CC(=O)N(c2ccc3c(c2)OCCO3)C1 (configuration not stated)	32*
Cc1cc(C)n(C(C[N+](=O)[O-])c2ccc(Cl)cc2)n1 (configuration not stated)	8
O=C(CN1CCCC1)N/N=C/c1ccc(-c2cccc(Cl)c2)o1	0
O=C(Nc1cccc(C(F)(F)F)c1)c1ccc2nc(-c3ccco3)c(-c3ccco3)nc2c1	42*
O=[N+]([O-])c1cccnc1NCCNc1ncc(C(F)(F)F)cc1Cl	-7
CC1CCc2nc(NC(=O)CN3CCN(c4ccccc4)CC3)sc2C1 (configuration not stated)	5
CCCNC(=O)NC(=O)CSc1ccc2c(c1)OCCO2	-1
CCOc1ccc(S(=O)(=O)N(CC(=O)N/N=C/c2ccc(-c3ccc([N+](=O)[O-])cc3)o2)c2ccccc2)cc1	27
CCCC(c1nnnn1C1CCCC1)N1CCN(c2ccccc2F)CC1 (configuration not stated)	2
COc1ccc(CC(=O)N2CCN(c3ccc(C4=NNC(=O)CC4C)cc3)CC2)cc1 (configuration not stated)	5
O=C(NNC(=O)c1cc(-c2ccc(Cl)cc2Cl)nc2ccccc12)Nc1ccccc1	6
CCC(CC)NC(=O)Cc1ccccc1OC	0
CCCCCCCCC/C(=N\O)c1ccccn1	35*
CN(CCOc1ccccc1)S(=O)(=O)c1ccc2oc3ccccc3c2c1	9
O=C(Oc1ccc([N+](=O)[O-])cc1)c1cc(-c2ccccc2)nc2ccccc12	-1
O=C(c1ccccc1)c1c[nH]c(C(=O)NCCCn2ccnc2)c1	-7

Assay outcomes: PubChem BioAssay, Sanford-Burnham Center for Chemical Genomics
